According to PubChem BioAssay (Tox21):
Results filed as inconclusive are left out. A call without a number means that no potency is given here. The source made the active and inactive calls. Calls come from the whole dose curve; as a rule, active = well fitted cell-killing curve with a large enough effect in the repeat runs; inconclusive = weak or mixed curves; inactive = flat fitted curve, though single readings scatter.

test: qHTS assay to identify small molecule antagonists of the estrogen related receptor (ERR) signaling pathway - cell viability counter screen (AID 1224818); conditions: ERR reporter cell line viability counter screen; series mostly up to 46.1 µM
Summary of the method: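 Cells carrying the ERR pathway reporter were seeded and incubated for 6 hours before compound addition. After a 17.5-hour exposure at 37 C, live-cell protease activity was measured by CellTiter-Fluor fluorescence following 30 minutes of incubation.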

| SMILES | Potency |
| --- | --- |
| CC(C)C[C@H](NC(=O)[C@H](O)[C@H](N)Cc1ccccc1)C(=O)O | inactive |
| C1CCc2nnnn2CC1 | inactive |
| CC(C)NC[C@H](O)COc1cccc2ccccc12 | inactive |
| N=C(N)c1ccc(N)cc1 | inactive |
| CNc1ncnc2c1ncn2[C@H]1C[C@H](OP(=O)(O)O)[C@@H](COP(=O)(O)O)O1 | inactive |
| CNCCc1cnc(CCC(c2ccccc2)c2ccccc2)[nH]1 | inactive |
| CCN1C(=O)C=CC1=O | inactive |
| CN1C2CCC1CC(OC(=O)C(CO)c1ccccc1)C2 (stereo not given) | inactive |
| Cc1cc(N)c2ccccc2[n+]1CCCCCCCCCC[n+]1c(C)cc(N)c2ccccc21 | inactive |
| OC[C@H]1NC[C@@H](O)[C@@H]1O | inactive |
| O=C(O)[C@H]1NCCC[C@H]1C(=O)O | inactive |
| Nc1nc(OCC2CCCCC2)c2[nH]cnc2n1 | inactive |
| CCN(CC)CCn1c(=O)c(Cc2ccc(OC)cc2)nc2ccccc21 | inactive |
| CN(CC[C@@H](Oc1ccc(C(F)(F)F)cc1)c1ccccc1)CC(=O)O | inactive |
| CCCCOc1cc(CC2CNC(=O)N2)ccc1OC (stereo not given) | inactive |
| C[C@]12C=CC(=O)C=C1CC[C@@H]1C2=CC[C@]2(C)[C@@H](C(=O)CN3CCN(c4cc(N5CCCC5)nc(N5CCCC5)n4)CC3)CC[C@@H]12 | inactive |
| N=S(=O)(O)Cc1noc2ccccc12 | inactive |
| NC(=O)C1=CN(C2OC(COP(=O)(O)OP(=O)(O)OC[C@H]3O[C@@H](n4cnc5c(N)ncnc54)[C@H](OP(=O)(O)O)C3O)C(O)C2O)C=CC1 (stereo not given in full) | inactive |
| CCOC(=O)[C@H](CCc1ccccc1)N[C@@H](C)C(=O)N1[C@H](C(=O)O)C[C@H]2CCCC[C@@H]21 | inactive |
| N[C@@H](Cc1ccc(F)cc1)C(=O)O | inactive |

| SMILES | Potency |
| --- | --- |
| O=C(O)C1=CC(=C(c2ccc(O)c(C(=O)O)c2)c2ccc(O)c(C(=O)O)c2)C=CC1=O | inactive |
| COC(=O)[C@H]1[C@H]2C[C@H]3c4[nH]c5ccccc5c4CCN3C[C@H]2CC[C@@H]1O | inactive |
| NCCS(=O)O | inactive |
| CO[C@H]1O[C@@H]2O[C@]3(C)CC[C@@H]4[C@@H](C)CC[C@H]([C@H]1C)[C@]24OO3 | inactive |
| N[C@@H](Cc1ccc(O)c(I)c1)C(=O)O | inactive |
| N[C@@H](CC(=O)O)C(=O)O | inactive |
| Oc1ccc(C2CNCc3sccc32)cc1O (stereo not given) | inactive |
| Nc1ccc(N2C(=O)c3ccccc3C2=O)c(Cl)c1 | inactive |
| CSc1nc(N)c2ncn([C@@H]3O[C@H](COP(=O)(O)OP(=O)(O)O)C(O)[C@H]3O)c2n1 (stereo not given in full) | inactive |
| CCCC(CCC)C(=O)OC1CC2CCC(C1)[N+]2(C)C (stereo not given) | inactive |
| COc1cc2c(cc1O)CC[C@@H]1[C@@H]2CC[C@]2(C)[C@@H](O)CC[C@@H]12 | inactive |
| N=c1ccn2c(n1)O[C@H]1C(O)[C@@H](CO)O[C@H]12 (stereo not given in full) | inactive |
| CCNC(=O)[C@H]1O[C@@H](n2cnc3c(N)nc(NCCc4ccc(CCC(=O)O)cc4)nc32)[C@H](O)C1O (stereo not given in full) | inactive |
| CC1(C)CCC(NC(=O)[C@@H](N)CCC(=O)O)CC1 | inactive |
| NC1(C(=O)O)CCc2cc(C(=O)O)ccc21 (stereo not given) | inactive |
| O=C(O)c1cc(=O)c2ccccc2[nH]1 | inactive |
| NC(N)=NCCCCN=C(N)N | inactive |
| Nc1nc2c(cnn2CCc2ccccc2)c2nc(-c3ccco3)nn12 | inactive |
| O=C(c1cc(O)c(O)c([N+](=O)[O-])c1)c1ccccc1F | inactive |
| OC[C@H]1O[C@H](n2cnc3c(N[C@H]4CCC[C@@H]4O)ncnc32)[C@H](O)[C@@H]1O | inactive |
